# In PubChem BioAssay (NCI):
# This is part of a sample that, as a whole, favours compounds with a hit. Of some 83,000 tested, about 20% had one in any assay.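 In brief: 96-well plates, 48 h treatment, single concentration, percent growth endpoint.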 A number with no mark means an inactive call. Activity calls are given as the source filed them. Rule for the calls: active = growth percent below 10; inactive = the rest.
# How the values were obtained:
# Test in all cases: NCI-60 one-dose screen, 48 h (100 = growth as untreated, 0 = no growth, -100 = all killed)
# Conditions in all cases: 10 µM unless noted
# [1] = tested on: RPMI-8226 leukemia
# [2] = tested on: OVCAR-8 ovarian
# [3] = tested on: OVCAR-5 ovarian
# [4] = tested on: OVCAR-4 ovarian
# [5] = tested on: SK-OV-3 ovarian
# [6] = tested on: IGROV1 ovarian
# [7] = tested on: OVCAR-3 ovarian
# [8] = tested on: HS 578T breast
# [9] = tested on: NCI/ADR-RES ovarian
# [10] = tested on: T-47D breast
# [11] = tested on: BT-549 breast
# [12] = tested on: MDA-MB-435 melanoma
# [13] = tested on: SW-620 colon
# [14] = tested on: MCF7 breast
# [15] = tested on: HCT-116 colon
# [16] = tested on: HCC-2998 colon
# [17] = tested on: KM12 colon
# [18] = tested on: SR leukemia
Compound,growth [1],growth [2],growth [3],growth [4],growth [5],growth [6],growth [7],growth [8],growth [9],growth [10],growth [11],growth [12],growth [13],growth [14],growth [15],growth [16],growth [17],growth [18]
COC(=O)c1ccc2c(c1)nc(-c1cc3ccccc3[nH]c1=O)n2-c1cc(C(C)(C)C)[nH]n1,22%,54%,96.6%,86.7%,105%,44.7%,94.5%,39.3%,2.6% (active),59.3%,54.6%,46.4%,61.8%,58.1%,51.1%,-10.1% (active),44.3%,
O=C1Nc2ccccc2/C1=C\c1nc(C2CCN(S(=O)(=O)c3ccc(F)cc3)CC2)n2ccccc12,94.3%,18%,88%,13.6%,57.8%,57%,58.6%,19%,17%,48.1%,2.09% (active),70.8%,82.8%,48.7%,64.8%,59.8%,65.8%,
COc1ccc(N=C2CSc3nnc(-c4cc(F)c(Cl)cc4Cl)n3N2)cc1,-23.5% (active),6.26% (active),-20.5% (active),-59.2% (active),-42.3% (active),-45.1% (active),-74% (active),-43.8% (active),9.18% (active),-20.1% (active),-21.2% (active),-45.6% (active),-47.1% (active),-34.3% (active),-61.4% (active),-71.4% (active),-12.3% (active),
C=C(C)[C@@H]1CC[C@]2(C(=O)NS(=O)(=O)c3ccccc3)CC[C@]3(C)[C@H](CC[C@@H]4[C@@]5(C)CC[C@H](OC(=O)NS(=O)(=O)c6ccccc6)C(C)(C)[C@@H]5CC[C@]43C)[C@@H]12,-55.3% (active),18.4%,15.5%,38.1%,29.7%,17.6%,-31.3% (active),14.5%,17.1%,1.6% (active),-0.983% (active),12.8%,16.6%,2.66% (active),-44.1% (active),-8.69% (active),4.05% (active),
C/C(=N\Nc1ccc([N+](=O)[O-])cn1)c1ccc(N)cc1,,,98.2%,100%,,93.5%,101%,109%,115%,103%,100%,96.5%,,85%,97.8%,102%,95.5%,21.8%
c1csc(-c2cnc3nonc3n2)c1,,,107%,89.5%,,76.9%,84.2%,92.5%,95%,45.9%,87.3%,98.6%,99.7%,61.3%,66.6%,112%,91.5%,39.3%
CCCCc1nc(Cl)c(C2CC(c3ccc(S(N)(=O)=O)cc3)=NN2c2cc(Cl)cc(Cl)c2)[nH]1 (configuration not stated),,,65.7%,51.4%,69.6%,65.6%,45%,36.9%,90%,42.5%,60.3%,35.7%,58%,6.51% (active),14.7%,29.4%,32.1%,0.947% (active)
Clc1cc(Cl)cc(-c2cnc3nonc3n2)c1,,94.2%,,,96.4%,94.9%,36%,102%,98.9%,59.8%,95.6%,103%,63.9%,69.5%,72.9%,97.5%,90%,93.2%
O=C(/C=C/c1ccco1)c1ccccc1O,92.4%,104%,101%,106%,115%,104%,97%,120%,97.7%,77.7%,95.6%,113%,99.7%,41.3%,96.8%,84.4%,99.8%,
COc1cc(C2CC(c3ccc(Cl)cc3)=NN2C(C)=O)ccc1Oc1ccnc2cc(Cl)ccc12 (configuration not stated),,26.8%,,,,58.1%,24%,38.8%,53.2%,53.9%,92%,62%,66.3%,42.5%,24.5%,59.4%,73.5%,76.4%
Fc1ccc(-c2nc(-c3ccc(-c4nc5ccc(F)cc5[nH]4)cc3)no2)cc1,88.1%,86.5%,94.7%,-8.43% (active),39.8%,74.3%,94.3%,71.3%,73.9%,62.8%,60.1%,68.2%,64.7%,52.5%,73%,82.2%,60.5%,
O=C1OC(/C=C/c2ccccc2)=NC/1=C/c1ccccc1[N+](=O)[O-],,,99.1%,94.2%,101%,79.6%,98.4%,107%,96.4%,90.5%,89.8%,108%,103%,90.7%,104%,104%,102%,90.8%
N/C(=N\OC(=O)c1ccccc1)C(Cc1ccccc1)C(=O)NOC(=O)c1ccccc1 (configuration not stated),,38%,,66.8%,103%,-63.2% (active),51.3%,-14.5% (active),18.3%,76.1%,26.4%,5.12% (active),,51.3%,2.08% (active),96.4%,24.2%,6.24% (active)
O=C(O)c1ccccc1Oc1cc(-c2ccco2)nc(OCCN2CCOCC2)n1,99.8%,105%,99.6%,108%,99.8%,103%,126%,112%,99.7%,97.2%,96.6%,101%,115%,102%,97.9%,108%,111%,
CCCCn1cnc2c(SCc3ccc([N+](=O)[O-])cc3)nc(N)nc21,,90.9%,,76.3%,116%,90.3%,98.4%,107%,89.3%,80%,90.4%,98%,109%,91.2%,92.5%,90.7%,97.9%,37.6%
COc1ccc(C(=O)N2N=C(c3ccc(F)cc3)CC2c2cn(-c3ccccc3)nc2-c2ccccc2)cc1 (configuration not stated),62%,39.4%,95.6%,68.2%,62%,85%,45.8%,83.7%,34.9%,50.6%,77.3%,62.5%,47.3%,33.7%,7.49% (active),85.7%,50.6%,
COc1ccc(C2NC(=O)c3cc4c(cc3N2)OCO4)cc1 (configuration not stated),27.8%,22.3%,45.3%,59.5%,-7.72% (active),42.8%,-45.9% (active),16.4%,3.94% (active),65.5%,59.1%,-41.6% (active),24.1%,18.2%,14.1%,9.52% (active),9.55% (active),
CCN(CC)c1ccc(/C=C2/NC(=O)NC2=O)cc1,74.1%,79.9%,33.2%,77%,33.7%,46.7%,19.3%,-2.99% (active),-31.9% (active),16.2%,38.9%,-34.1% (active),29%,6.89% (active),20.2%,39.5%,20.5%,
C[N+](C)(C)CCCCCCCCCC[N+](C)(C)C,96%,98.7%,117%,87.2%,106%,91.5%,105%,,98.4%,88.6%,78.7%,103%,95.8%,91%,106%,105%,103%,
